# S1P3 antagonist: antagonists of human S1P3 receptor | Q99500 | CHO S1P3 NFAT-BLA reporter, FRET fluorescence, antagonist mode | inhibition, % at 4.98 µM | 170,000 tested, 0.27% active;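 active = inhibition above the plate cutoff, the mean inhibition of test wells on that plate plus 3 SD, cut at about 28% in these data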;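 also: cells challenged with S1P at its EC80 of 0.8 µM; blue over green emission ratio from cleaved BLA substrate after 4 h stimulation; 0% = S1P-stimulated wells and 100% = unstimulated DMSO-only wells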
# S1P4 agonist: human S1P4 receptor agonism. S1P4-expressing cell line, agonist reporter assay. O95977. 220,000 tested, 0.35% active. activation, % at 4.98 µM; in the data active = activation above about 11%;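 also: 0% = DMSO vehicle and 100% = reference agonist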
# Target sequence (O95977 whole entry, looked up): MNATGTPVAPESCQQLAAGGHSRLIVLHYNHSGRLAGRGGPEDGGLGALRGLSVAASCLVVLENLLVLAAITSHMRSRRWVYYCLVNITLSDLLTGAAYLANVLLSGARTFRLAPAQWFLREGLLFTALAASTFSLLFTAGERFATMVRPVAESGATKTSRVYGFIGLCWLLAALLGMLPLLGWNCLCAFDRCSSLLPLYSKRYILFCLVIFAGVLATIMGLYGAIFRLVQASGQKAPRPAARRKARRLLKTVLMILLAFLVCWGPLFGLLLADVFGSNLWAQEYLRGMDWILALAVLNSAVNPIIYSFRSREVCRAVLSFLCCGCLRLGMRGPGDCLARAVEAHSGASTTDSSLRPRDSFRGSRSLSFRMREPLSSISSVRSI
# EP2 modulator: modulates human prostaglandin E2 receptor EP2 signaling; P43116; EP2-expressing cells, cAMP HTRF FRET, PGE2 co-stimulation; induction, % at 25 µM; 260,000 tested, 0.83% active;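 active = compounds whose cAMP rise, as percent of the full-agonist control response, exceeds 60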;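 also: rat C6 glioma line stably carrying human EP2 under a CMV promoter; the protocol text gives 20 µM as final concentration; 100% = response of wells given 1 µM PGE2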
# EP2 antag: inhibitors of human EP2 prostaglandin E2 receptor; C6 glioma cells expressing human EP2, cAMP TR-FRET; cells stimulated with saturating PGE2; 260,000 tested, 0.52% active; inhibition, % at 25 µM;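 active = percent inhibition above 40 after rounding to a whole number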;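 also: rat C6 glioma host cells with rolipram phosphodiesterase inhibitor present; the protocol text gives 20 µM as final concentration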
# S1P4 antag: antagonists of human S1P4 receptor; O95977; S1P4-expressing cells, antagonist mode, reporter read-out; inhibition, % at 4.98 µM; 220,000 tested, 0.26% active; in the data active = inhibition above about 29%;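 also: 0% = wells stimulated with agonist and 100% = vehicle wells without agonist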
# S1P4 ag conf: confirmation of human S1P4 receptor agonists; shares compounds with S1P4 agonist; activation, % at 4.98 µM; 740 tested, 7% active; S1P4 agonist cell-based reporter assay; in the data active = activation above about 12%;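 also: 0% = vehicle and 100% = full reference agonist response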
# S1P1 agonist: counter-screen for S1P4 agonists: agonists of human S1P1. activation, % at 4.98 µM. S1P1 agonist cell-based assay, activation. shares compounds with S1P4 agonist. AID 1563. 740 tested, 4% active; in the data active = activation above about 21%;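 also: 0% = vehicle wells and 100% = reference agonist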
# An asterisk follows results filed as active; x = no result shown. Rows were chosen to be rich in hits. Some 1.9% of all compounds tested hit in one or more screens of this group.
SMILES,S1P3 antagonist,S1P4 agonist,EP2 modulator,EP2 antag,S1P4 antag,S1P4 ag conf,S1P1 agonist
CCOC(=O)CNC(=O)CSc1nnc(-c2cccc(C)c2)n1CC,x,x,-2,13,x,x,x
CSc1ccc(NC(=O)Nc2cccn(Cc3ccccc3)c2=O)cc1,11,33*,16,6,-24,-1,6
Cc1ccc(CNC(=O)C2CC(c3ccc([N+](=O)[O-])cc3)=NO2)cc1 (centres undefined),x,25*,-28,10,-7,-1,-7
Cn1c(SCC(=O)c2ccc3c(c2)OCO3)nnc1C1COc2ccccc2O1 (centres undefined),12,11*,-59,13,5,62*,-1
CSc1nc(N)n2nc(C(C)(C)C)cc2n1,-4,23*,-23,2,-17,-2,-5
CC(=O)c1sc(-c2ccccn2)nc1C,2,2,1,8,-13,x,x
O=C(c1ccc(S(=O)(=O)N2CCCCC2)cc1)N1CCN(c2ccccc2)CC1,4,3,-41,11,-14,x,x
O=C(Nc1ccc2c(c1)OCO2)N1CCCC1,3,46*,-12,4,-2,-2,3
Cc1cccc(-n2c(=O)c(C#N)cc3c(=O)n4ccccc4nc32)c1,x,14*,32,4,-12,17*,22*
O=[N+]([O-])c1ccccc1N/N=C/c1cccc(O)c1O,-4,13*,25,4,-10,-3,2
CC1Cc2ccccc2N1C(=O)c1cc2nc(-c3ccco3)cc(C(F)(F)F)n2n1 (centres undefined),x,x,72*,9,x,x,x
Cc1oc(-c2cc(F)ccc2F)nc1CN1CCN(C)C(=O)[C@@H]1C,-5,15*,-45,5,-8,-1,-7
N#Cc1nc(-c2cccc3ccccc23)oc1N1CCCCC1,-3,-1,24,x,-16,x,x
O=C(O)CCC(=O)N1CCN(c2nc(-c3ccccc3Cl)c3cc(Br)ccc3n2)CC1,x,7,33,18,-1,x,x
Cc1cc2c(NS(=O)(=O)c3ccc(F)cc3)cccc2nn1,-6,116*,5,4,-6,-1,2
Cn1c(SCC(=O)c2ccc(Cl)cc2)nnc1-c1ccco1,x,x,-22,11,x,x,x
CN1CCN(c2nc(-c3ccccc3)c3cc(Cl)ccc3n2)CC1,-17,9,19,24,-18,x,x
O=C(c1cnc2ccc(Cl)cc2c1Cl)N1CCOCC1,-4,26*,16,8,-6,-1,0
C(=C\c1nccc2c1[nH]c1ccccc12)/c1ccccc1,4,11*,-57,25,1,1,5
COC(=O)c1cc(C(=O)OC)cc(N2C(=O)CC(NNC(=O)c3ccc(C)cc3)C2=O)c1 (centres undefined),0,29*,6,1,-6,-2,-2
COc1ccc(N2CCN(C(=O)NCc3ccc(OC)c(Cl)c3)CC2)cc1,-23,16*,-24,3,-4,-2,-11
Cc1ccc(-c2cc3c(nn2)-c2ccccc2C3=O)cc1,27,-1,1,2,-14,x,x
CCOc1ccc(/C=C2\SC(=S)NC2=O)c(O)c1,x,x,-19,6,x,x,x
COc1ccc(/C=N/n2c(=S)n(C)c3ccccc32)cc1OC,x,-1,58,0,-11,x,x
O=C(/C(N=Nc1cccc(C(F)(F)F)c1)=C(/O)c1cccs1)C(F)(F)F,2,0,-8,7,9,x,x
SMILES,S1P3 antagonist,S1P4 agonist,EP2 modulator,EP2 antag,S1P4 antag,S1P4 ag conf,S1P1 agonist
Cc1ccccc1CC1(CO)CCCN(C(=O)c2cc(Cl)ccc2F)C1 (centres undefined),-1,26*,-27,10,4,-2,3
CCCC(=O)NC(c1ccco1)c1c(O)ccc2ccccc12 (centres undefined),x,-3,2,7,-4,x,x
CN1CCN(Cc2c(O)ccc3cc(Br)ccc23)CC1,-10,32*,-50,7,-3,-3,-5
CC/C(O)=C1\C(=O)CCCC1=NCc1nc2ccccc2[nH]1,8,209*,-49,7,-10,-3,0
COCc1nc2ccccc2n1Cc1ccc(C)cc1,x,x,11,12,x,x,x
Nn1cc(-c2ccccc2)nc1SCC(=O)NCC(F)(F)F,-5,14*,-7,5,-12,-1,-2
CCn1c(CSc2nc(C)cc(C)n2)nnc1SCC(=O)Nc1cccc(Cl)c1,x,x,-27,9,x,x,x
CCOC(=O)Cn1nc(C)c(NC(=O)COc2cccc(Cl)c2)c1C,1,12*,-60,7,-24,-1,-2

# Screening results (PubChem)
